For eight compounds, growth results are on record in PubChem BioAssay (NCI).

About 83,000 compounds went through this panel and 20% of them were active in at least one assay; those are over-represented in the sample as a whole.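 Percent growth is the endpoint: 0 to 100 indicates growth inhibition (40 means 60% inhibition), 0 means no net growth, and negative values indicate cell death.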 Unmarked numbers belong to inactive results. Calls of active or inactive are those of the source. How the source made its calls: active means growth percent below 10; inactive means the rest.

Assay in all cases: NCI-60 one-dose screen, 48 h (100 = growth as untreated, 0 = no growth, -100 = all killed)
The subject of one test is HCT-15 colon. The conditions noted are these: 10 µM unless noted.
The subject of another test is HT29 colon. The conditions noted are these: 10 µM unless noted.
The test system of a further test is SNB-75 CNS. The conditions noted are these: 10 µM unless noted.
For the next test, the system named is SNB-19 CNS. The conditions noted are these: 10 µM unless noted.
The test system of another test is U251 CNS. The conditions noted are these: 10 µM unless noted.
The next test has as its system PC-3 prostate. The conditions noted are these: 10 µM unless noted.
The next test deals with SK-MEL-5 melanoma. The conditions noted are these: 10 µM unless noted.
A further test concerns UACC-62 melanoma. The conditions noted are these: 10 µM unless noted.
The next test deals with SK-MEL-28 melanoma. The conditions noted are these: 10 µM unless noted.
In another test the test system is EKVX NSCLC. The conditions noted are these: 10 µM unless noted.
The test system of a further test is SN12C renal. The conditions noted are these: 10 µM unless noted.
Another test concerns UO-31 renal. The conditions noted are these: 10 µM unless noted.
A further test relates to TK-10 renal. The conditions noted are these: 10 µM unless noted.
For another test, the system named is ACHN renal. The conditions noted are these: 10 µM unless noted.
A further test has as its system CAKI-1 renal. The conditions noted are these: 10 µM.
The next test concerns A498 renal. The conditions noted are these: 10 µM unless noted.
A further test has as its system CCRF-CEM leukemia. The conditions noted are these: 10 µM unless noted.
The subject of another test is MOLT-4 leukemia. The conditions noted are these: 10 µM unless noted.
For a further test, the system named is SK-MEL-2 melanoma. The conditions noted are these: 10 µM unless noted.
The test system of a further test is LOX IMVI melanoma. The conditions noted are these: 10 µM unless noted.

`NC(N)=NS(=O)(=O)c1ccc(N=NC2C(=O)NN(c3ccccc3)C2=O)cc1` (stereo not drawn): the growth in the test with HCT-15 colon was 101%; in the test on HT29 colon, 112%; in the test on SNB-75 CNS, 84.1%; with SNB-19 CNS, 98.9%; in the test on U251 CNS, 103%; with PC-3 prostate it was 95.2%. For the same compound, the growth was 98.9% in the test with SK-MEL-5 melanoma; 96.1% in the test with UACC-62 melanoma; 111% with SK-MEL-28 melanoma; 110% in the test with EKVX NSCLC; 101% with SN12C renal; 82.9% with UO-31 renal. In addition, the growth in the test on TK-10 renal was 106%; in the test on ACHN renal, 95.9%; in the test with CAKI-1 renal, 87.7%; with A498 renal, 98.2%; with CCRF-CEM leukemia it was 116%; in the test on MOLT-4 leukemia it was 106%.

For `O=C1Nc2ccc(Cl)cc2/C1=C/c1ccc(OCc2ccc(F)cc2)cc1`, the growth was 87.8% in the test with HCT-15 colon; 99.4% in the test with HT29 colon; 89.7% with SNB-75 CNS; 99.1% in the test on SNB-19 CNS; 95.4% in the test on U251 CNS; 93.6% in the test on PC-3 prostate. Besides, the growth in the test with SK-MEL-5 melanoma was 105%; with UACC-62 melanoma, 90.8%; in the test with SK-MEL-28 melanoma, 96.3%; with EKVX NSCLC it was 90.9%; in the test on SN12C renal it was 93.9%; in the test on UO-31 renal, 86.4%. The growth with TK-10 renal is 99%; in the test on ACHN renal, 103%; in the test with CAKI-1 renal, 74.6%; with CCRF-CEM leukemia, -53.8% (active); in the test with MOLT-4 leukemia it was 93.4%.

For the compound `O=C1c2c(c3c4cccnc4[nH]c3c3ccc4ccccc4c23)C(=O)N1CCN1CCOCC1`, the growth in the test on HCT-15 colon is 47.5%; with HT29 colon, 53.3%; in the test with SNB-75 CNS, 68%; in the test with SNB-19 CNS it was 55.6%; with U251 CNS, 51.6%; in the test on PC-3 prostate, 62.1%. Moreover, the growth was 43.9% with SK-MEL-5 melanoma; 57.7% in the test on UACC-62 melanoma; 92.9% in the test with SK-MEL-28 melanoma; 98.4% with SK-MEL-2 melanoma; 86.7% in the test on EKVX NSCLC; 54.5% with UO-31 renal. The growth with TK-10 renal is 112%; with ACHN renal, 41.3%; in the test with CAKI-1 renal it was 46.2%; in the test with CCRF-CEM leukemia it was 23.9%; in the test on MOLT-4 leukemia, 7.9% (active).

As for `Cc1cc(=O)n2nc(-c3cn(C)c4ccc(Cl)cc34)sc2n1`, the growth in the test with HCT-15 colon is 86.4%; in the test on HT29 colon, 104%; with SNB-75 CNS, 97%; with SNB-19 CNS, 96.6%; in the test with U251 CNS it was 98.5%; with PC-3 prostate, 86.2%. The growth in the test on SK-MEL-5 melanoma is 88.8%; in the test with UACC-62 melanoma it was 86.8%; in the test with SK-MEL-28 melanoma, 100%; in the test with EKVX NSCLC, 89.5%; in the test on SN12C renal it was 91.6%; in the test with UO-31 renal, 87.1%. The growth with TK-10 renal was 138%; in the test with ACHN renal it was 89.8%; in the test with CAKI-1 renal, 79%; in the test on CCRF-CEM leukemia it was 88.3%; in the test on MOLT-4 leukemia, 86.6%.

Take `COc1cc(/C=N/Nc2ccnc3cc(Cl)ccc23)cc(OC)c1O`: the growth in the test on HCT-15 colon is -58.9% (active); in the test on HT29 colon, 8.25% (active); with SNB-75 CNS, -81.5% (active); in the test on SNB-19 CNS it was -24.5% (active); in the test on U251 CNS, -87.1% (active); with PC-3 prostate, -61.1% (active). Further, the growth in the test on SK-MEL-5 melanoma was -92.7% (active); with LOX IMVI melanoma it was -96.2% (active); with SK-MEL-28 melanoma, 98.4%; in the test with SK-MEL-2 melanoma, 119%; in the test with EKVX NSCLC, -71.8% (active); in the test on SN12C renal it was -64.7% (active). The growth with UO-31 renal is -96.4% (active); with TK-10 renal it was -69.6% (active); in the test on ACHN renal, -98.2% (active); with CAKI-1 renal, -93% (active); in the test on A498 renal, 99.5%; with CCRF-CEM leukemia, 9.72% (active). In the test on MOLT-4 leukemia, the growth is -13% (active).

In the case of `CCN(CC)CCN1C(=O)c2c(c3c4cccnc4[nH]c3c3ccc4ccccc4c23)C1=O`, the growth in the test on HCT-15 colon is 58.7%; with HT29 colon it was 66.7%; with SNB-75 CNS it was 54.3%; in the test on SNB-19 CNS it was 59.5%; with U251 CNS, 63.5%; in the test on PC-3 prostate, 59.2%. Further, the growth was 80% in the test on SK-MEL-5 melanoma; 69.2% with UACC-62 melanoma; 106% with SK-MEL-28 melanoma; 107% in the test with SK-MEL-2 melanoma; 89% in the test on EKVX NSCLC; 53.2% with UO-31 renal. Further, the growth is 121% in the test on TK-10 renal; 35.9% with ACHN renal; 46.5% with CAKI-1 renal; 77.3% with A498 renal; 21.9% in the test on CCRF-CEM leukemia; 12.8% in the test with MOLT-4 leukemia.

Turning to `CC(C)c1nn(-c2ccccc2)c(N2CCCCC2)c1/C=N/NC(N)=S`, the growth in the test on HCT-15 colon was 70.8%; with HT29 colon, 81.4%; with SNB-75 CNS it was 61.6%; with SNB-19 CNS, 92%; with U251 CNS it was 97.9%; in the test on PC-3 prostate, 82.5%. The growth is 87.5% with SK-MEL-5 melanoma; 92.5% in the test on UACC-62 melanoma; 109% in the test on SK-MEL-28 melanoma; 104% with SK-MEL-2 melanoma; 82.1% in the test on EKVX NSCLC; 89.9% with SN12C renal. Besides, the growth in the test on UO-31 renal was 64.5%; in the test with TK-10 renal it was 113%; in the test with ACHN renal it was 87.2%; with CAKI-1 renal, 69.2%; with A498 renal, 66.2%; with CCRF-CEM leukemia, 89.7%. In the test on MOLT-4 leukemia, the growth was 83.6%.

Regarding `CCOC(=O)c1c(NC(=O)c2ccc(F)cc2F)sc2c1CCC(=O)C2`, the growth is 80.6% in the test with HCT-15 colon; 103% in the test on HT29 colon; 94.3% with SNB-75 CNS; 67.2% with SNB-19 CNS; 53.5% in the test on U251 CNS; 93.7% with PC-3 prostate. The growth is 98.5% with SK-MEL-5 melanoma; 83.4% in the test on UACC-62 melanoma; 112% in the test with SK-MEL-28 melanoma; 98.3% in the test with SK-MEL-2 melanoma; 97.7% with EKVX NSCLC; 99% in the test on SN12C renal. In addition, the growth in the test on UO-31 renal is 83.8%; in the test with TK-10 renal, 124%; in the test with ACHN renal it was 95.6%; in the test on CAKI-1 renal, 80.1%; with CCRF-CEM leukemia, 98.2%; with MOLT-4 leukemia, 95.8%.
